# TGFb inhibitor = blocks TGF-b signaling | HepG2 CAGA-GFP TGF-b/SMAD3 reporter, GFP fluorescence, 18 h; TGF-beta stimulated, 500 pg/mL final | Potency, µM (titrated, usually from 46.1 µM), hits mostly inhibitors | actives 1.2% (n = 410,000); note: nearly all actives have a fitted effect of over 65% in size
#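 Smad-responsive CAGA-GFP expression was quantified in HEPG2 cells exposed to compounds and 500 pg/mL final TGF-beta for 18 h at 37 degrees C; unstimulated wells defined full inhibition.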
# HepG2 tox = kills HepG2 cells in TGF-b inhibitor counter-screen; Potency, µM (highest dose often 46.1 µM), usual class: cytotoxic; actives 0.76% (n = 410,000); HepG2 CAGA-GFP viability, ATP luminescence, 18 h
#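 HepG2 CAGA-GFP cells (1000/well, DMEM with 1% FBS) received compound, then TGF-beta at 500 pg/mL final, and were incubated 18 hours at 37 degrees C. Viability was read by CellTiter-Glo luminescence. Media-only wells were set as complete cell-killing and DMSO as no toxicity.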
# DT40 TDP1 no CPT = qHTS for Inhibitors of human tyrosyl-DNA phosphodiesterase 1 (TDP1): qHTS in cells in absence of CPT | DT40 Tdp1-/- hTDP1 cells, no CPT, ATP luminescence, 48 h | Potency, µM (highest dose often 46.2 µM), hits mostly inhibitors | actives 15% (n = 420,000); note: nearly all actives have a fitted effect of over 55% in size
#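 Readout: luminescence from CellTiter-Glo after 30 min in the dark at RT. Cells: DT40 Tdp1-/- with stable hTDP1, 400/well. Exposure: compounds alone, ≥48 hr, 37 °C.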
# S-ASM inh = blocks human secretory acid sphingomyelinase. P17405. placental ASM, HMU-PC fluorogenic substrate, 60 min. Potency, µM (doses to about 57.5 µM), hits mostly inhibitors. actives 0.006% (n = 340,000). AID 504937
# Target sequence (P17405 47-631 limits assumed): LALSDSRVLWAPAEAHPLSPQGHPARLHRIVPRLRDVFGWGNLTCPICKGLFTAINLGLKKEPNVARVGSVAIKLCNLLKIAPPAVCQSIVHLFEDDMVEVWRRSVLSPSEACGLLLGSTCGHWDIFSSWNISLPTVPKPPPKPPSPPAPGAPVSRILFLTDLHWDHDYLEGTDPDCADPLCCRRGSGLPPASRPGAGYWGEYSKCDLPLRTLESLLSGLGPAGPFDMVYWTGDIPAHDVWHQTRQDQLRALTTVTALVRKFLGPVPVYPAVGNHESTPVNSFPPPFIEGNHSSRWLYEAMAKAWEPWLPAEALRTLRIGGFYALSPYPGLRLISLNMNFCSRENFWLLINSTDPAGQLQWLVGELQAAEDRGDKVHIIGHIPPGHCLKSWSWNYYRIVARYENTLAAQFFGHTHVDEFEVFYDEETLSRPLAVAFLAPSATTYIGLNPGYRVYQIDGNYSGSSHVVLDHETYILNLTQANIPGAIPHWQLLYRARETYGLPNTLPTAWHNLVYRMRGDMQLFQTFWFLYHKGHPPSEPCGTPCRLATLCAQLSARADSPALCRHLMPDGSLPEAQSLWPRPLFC
#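 Steps: dispense placental human ASM, pin compound, wait 10 min at room temperature, add HMU-PC0 substrate at 9 uM final, incubate 60 min at 37 °C, add stop solution raising pH to 10, read fluorescence.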
# DT40 TDP1 CPT = DT40-hTDP1 cell growth loss with CPT; chicken DT40 Tdp1-/-;hTDP1 cells + 20 nM CPT, ATP luminescence, 48 h; Potency, µM (titrated, usually from 46.2 µM), actives largely listed as inhibitors; actives 12% (n = 420,000); note: nearly all actives have a fitted effect of over 55% in size
#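 Chicken DT40 Tdp1-/- cells stably complemented with human TDP1 were seeded at 400 cells/well in medium containing 20 nM camptothecin, exposed to pin-transferred compounds, and grown at 37 °C for at least 48 hr. Viability was read as ATP luminescence.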
# IL-1B inflam inh = blocks inflammasome-driven IL-1 beta release; THP-1 LPS/ATP IL-1B secretion, AlphaLISA, 16 h; active compounds read low; activity change, % at 57.5 µM; actives 4.7% (n = 360,000); in the data active = activity change below about -50%; inconclusive = mostly about -30% to -49%
#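 THP-1 cells pretreated 1 hr with compounds (up to 57.5 uM final), then stimulated with LPS (250 ng/mL final) plus ATP (1.25 mM final); secreted IL-1B measured by AlphaLISA after 16 hr, decreased signal indicating inhibition.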
# Hits are given with their value; 0 = inactive; ? = inconclusive; - = not tested or not shown. Rows were chosen to be rich in hits. Some 19% of all compounds tested hit in one or more screens of this group. Unless noted, calls come from the whole dose curve; as a rule, active = well fitted curve in the direction sought with a large enough effect; inconclusive = small, poorly fitted or top-dose-only effect, or another doubt; inactive = no such curve, though single readings can be large; an effect the other way counts as inactive or inconclusive.
SMILES,TGFb inhibitor,HepG2 tox,DT40 TDP1 no CPT,S-ASM inh,DT40 TDP1 CPT,IL-1B inflam inh
CN1C(=O)C(O)(CC(=O)/C=C/c2ccco2)c2cc(Br)ccc21 (stereo unspecified),0,0,4.11µM,0,6.51µM,0
CCC(=O)NC(=S)NNC(=O)c1ccc([N+](=O)[O-])cc1,0,0,18µM,0,?,0
O=C(C[n+]1cc(Br)cc(Br)c1)c1ccc2ccccc2c1,0,0,?,-,0,-
COC(=O)[C@@H]1CCCN1C(=O)c1cnn(-c2ncc3c(n2)-c2ccccc2CCC3)c1C1CC1,-,-,16µM,-,?,-
CC(C)[C@H](NC(=O)C1CCN(S(=O)(=O)c2ccc(F)cc2)CC1)C(=O)NCc1ccncc1,0,0,0,0,0,0
Cn1ccc2c(N3CCCCC3)cc3c(c21)C1CCC3C1 (stereo unspecified),0,0,?,-,?,0
O=C1NN(c2ccccc2)C(=O)/C1=C/c1coc2ccccc2c1=O,?,0,?,0,?,0
CCOC(=O)c1ccc(-c2ccc(N3C(c4cccc(OC)c4)=Cc4ccc(F)cc4C3CC(C)=O)cc2)cc1F (stereo unspecified),-,-,0,-,0,0
Cc1nn2c(=O)cc(COC(=O)c3ccc(NC(=O)c4cccs4)cc3)nc2s1,0,0,15µM,-,16µM,-
CC(C)Cc1ccc(CN2CCCC(NC(=O)c3cccc(-n4cnnc4)c3)C2)cc1 (stereo unspecified),0,0,23.1µM,0,20.6µM,-50.6
CSc1ccc(/C=C/c2nc3ccccc3n2S(=O)(=O)c2ccc(F)c(C)c2)cc1,?,0,21µM,-,18µM,-
COc1ccc(NC(=O)C(Cc2cc(C)cc(C)c2)C(C)C(=O)O)cc1 (stereo unspecified),0,0,0,0,0,0
COc1cc2c(cc1OC)CN(CC(=O)NC(=O)NC1CCCCC1)CC2,0,0,0,0,0,0
Cc1ccc(C(=O)c2cn(Cc3ccccc3F)c3cc4c(cc3c2=O)OCO4)cc1,0,0,21µM,-,?,-
Cc1cccc(C)c1-n1cccc1/C=C1\SC(=S)N(c2cccc(C(=O)O)c2)C1=O,0,0,0,0,?,0
CCc1cccc(NC(=O)Cn2c(=O)n3nc(-c4cccc(F)c4)nc3c3ccccc32)c1,0,0,4.61µM,-,3.66µM,-
NC(c1ccccc1)c1cccs1 (stereo unspecified),0,0,0,-,0,0
Cc1ccc(CN2CCc3c(OCc4ccc(F)cc4)cccc3C2=O)cc1,0,0,?,0,?,-62.2
COc1ccc(OC)c(S(=O)(=O)Nc2ccc3c(c2)n(C)c(=O)n3C)c1,0,0,?,0,?,0
Cc1ccc(C)c(CN2CCC(CNC(=O)Nc3cccc(Cl)c3C)CC2)c1,0,0,?,0,?,-65
CCOC(=O)C1CCCN(C(=O)c2ccc(Cl)c(S(=O)(=O)N3CCCCCC3)c2)C1 (stereo unspecified),0,0,?,0,0,0
COc1cccc(CN2CCC(C(=O)Nc3ccc(Oc4cccnc4)cc3)CC2)c1,?,0,?,0,?,0
Cc1nn(CC(=O)NCc2ccccc2Cl)c(=O)c2cccn12,0,0,0,-,0,-
O=C(c1ccc2c(Cl)c3c(nc2c1)CCCC3)N1CCC(N2CCCCC2)CC1,?,0,?,0,?,-69
COc1ccc(CCNc2cc(C)nc3c(-c4ccccc4OC)cnn23)cc1OC,0,0,18.4µM,0,?,0
SMILES,TGFb inhibitor,HepG2 tox,DT40 TDP1 no CPT,S-ASM inh,DT40 TDP1 CPT,IL-1B inflam inh
CC1CCCN(CCC(=O)c2ccccc2)C1 (stereo unspecified),0,0,10µM,0,4.6µM,0
Cc1ccc(Cl)cc1N1CCN(C(=O)c2cn(C3CCCCC3)c(=O)c3c2c2ccccc2n3C)CC1,?,0,18µM,-,23µM,-
COc1ccc(C(CNC(=O)c2ccc(S(=O)(=O)N(C)C)cc2)N2CCCC2)cc1 (stereo unspecified),0,0,0,0,0,0
Cc1ccc(CN2C(=O)CSC(C)C2=O)cc1 (stereo unspecified),0,0,0,0,0,0
Cc1cc2c(cc1S(=O)(=O)NCCc1ccccc1)NC(=O)CO2,0,0,0,0,0,0
CSc1ccc(CNC(=O)C2CCC(=O)N(CC3CCCCC3)C2)cc1 (stereo unspecified),0,0,?,-,?,0
O=C(Nc1ccc(Oc2ccccc2)cc1)c1csc([C@@H]2C[C@H](O)[C@@H](CO)O2)n1,0,0,?,-,?,0
CC(C)CC(=O)Nc1ccc(-c2cn3ccsc3n2)cc1,0,0,?,0,?,0
O=C(NCc1cc(C(F)(F)F)cc(C(F)(F)F)c1)C1CC(c2ccccc2F)=NO1 (stereo unspecified),0,0,?,0,?,0
C[C@@H]1[C@H]2[C@@H]3CC[C@@H](C3)[C@H]2CN[C@H]1c1cn(Cc2ccccc2)c2ccccc12,?,0,?,0,16µM,0
Cc1onc(-c2cccc(Cl)c2Cl)c1C(=O)O/N=C(\N)c1ccc([N+](=O)[O-])o1,?,0,?,0,?,-
COC(=O)c1ccccc1NC(=O)CSc1nnc2cc(C)c3cc(C)cc(C)c3n12,0,0,?,-,?,-
Cc1ccc(NC2=C(N3CCOCC3)C(=O)c3ccccc3C2=O)cc1,?,0,26µM,0,21µM,-100
CCC(Sc1nc(=O)cc(N)n1-c1cccc(C)c1)C(=O)Nc1cc(C)on1 (stereo unspecified),3.5µM,0,?,0,0,0
CCC(C)(C)NC(=O)CN(Cc1ccc2c(c1)OCO2)C(=O)CCC(=O)Nc1cc(C)ccn1,0,0,0,0,0,0
CC(C)Nc1nnc(SC(C)C(=O)NCc2ccc3c(c2)OCO3)s1 (stereo unspecified),0,0,0,0,0,0
Oc1ccc(/C=C/c2ccc3ccccc3n2)cc1,0,0,21µM,0,23µM,0
CNc1nc(-c2ccc3c(c2)CCN3C(=O)c2ccc(F)cc2)cs1,0,0,?,0,?,0

# Screens from PubChem BioAssay.
